Source: PubChem BioAssay AID2551 (National Center for Advancing Translational Sciences (NCATS), 2010)
In all, about 310,000 compounds went through this assay and about 17,000 (5.5%) were called active. About 11% were inconclusive and are not listed. Shown is part of a subset that was picked to be rich in actives. A number with no mark means an inactive call. Calls come from the whole dose curve; as a rule, active = well fitted inhibition curve with a large enough effect; inconclusive = small, poorly fitted or top-dose-only effect, or effect the other way; inactive = no such curve, though single readings can be large or run the other way.

Target: Nuclear receptor ROR-gamma (Mus musculus) (UniProt P51450)
Experiment: qHTS for inhibitors of ROR gamma transcriptional activity; note: nearly all actives have a fitted effect of over 60% in size
Conditions: Drosophila S2 Gal4-RORgamma UAS-luciferase reporter, 20 h; series mostly up to 53.6 µM; activity change, negative = inhibition: at the top concentration
In short: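 ROR gamma transcriptional activity was tracked as Gal4-UAS luciferase output in stably transfected Drosophila Schneider cells, with compound added 1 hr before 700 uM copper sulfate induction and a 20 hr ambient-temperature incubation.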
% is set by controls: 0 for no effect and ±100 for the full control effect; potency is the fitted concentration of half-maximal effect.

Chain of Nuclear receptor ROR-gamma (Mus musculus) (P51450 whole entry, looked up): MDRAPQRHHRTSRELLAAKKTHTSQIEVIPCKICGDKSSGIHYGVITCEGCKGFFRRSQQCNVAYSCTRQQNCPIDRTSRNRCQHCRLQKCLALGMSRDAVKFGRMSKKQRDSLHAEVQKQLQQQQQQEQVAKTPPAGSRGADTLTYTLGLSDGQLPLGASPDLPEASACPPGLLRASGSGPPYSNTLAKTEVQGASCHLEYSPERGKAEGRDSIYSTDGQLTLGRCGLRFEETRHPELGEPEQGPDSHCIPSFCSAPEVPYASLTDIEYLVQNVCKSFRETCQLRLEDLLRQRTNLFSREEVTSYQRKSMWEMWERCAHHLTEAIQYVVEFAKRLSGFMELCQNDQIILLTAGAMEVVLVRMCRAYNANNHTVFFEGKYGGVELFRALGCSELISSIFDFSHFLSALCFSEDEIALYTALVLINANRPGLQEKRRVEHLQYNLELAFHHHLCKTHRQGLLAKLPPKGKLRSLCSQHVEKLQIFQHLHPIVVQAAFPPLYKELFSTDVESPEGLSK

Row | SMILES | activity change, negative = inhibition | Potency
1 | O=C(NCCc1ccc(Cl)cc1)c1cccc(N2CCCC2=O)c1 | 41.2% | 
2 | O=[N+]([O-])c1ccc(N/N=C/c2ccccc2)cc1 | -1.85% | 
3 | COc1ccc(/C=C(/NC(=O)c2ccc(C)cc2)c2nc3ccccc3[nH]2)cc1OC | 16.7% | 
4 | COc1cccc(-n2c(=S)[nH]c3c(oc4ccccc43)c2=O)c1 |  | 7.08 µM (active)
5 | COC(=O)Cn1cnc2scc(-c3ccc(C)c(C)c3)c2c1=O | 32.1% | 
6 | CCn1c(CSCc2c(Cl)cccc2Cl)n[nH]c1=S |  | 3.16 µM (active)
7 | Cc1ccc(NC(=S)N(CCN2CCCCC2)Cc2ccco2)cc1C |  | 10 µM (active)
8 | CCc1cccc(CC)c1NC(=S)NCc1ccc2[nH]c(C)cc2c1 |  | 2.51 µM (active)
9 | COC(=O)CN1C(=O)[C@H]2[C@@H](C3CC3)N3C(=O)CN(Cc4ccc(-c5ccccc5)cc4)C(=O)[C@@]3(Cc3ccccc3)[C@H]2C1=O | 16.4% | 
10 | CNC(=O)NC(=O)CSc1nnc(-c2ccc(F)cc2)n1CC1CCCO1 (stereo not given) | 10.2% | 
11 | CCOC(=O)C1=C(C)NC(SC)=NC1c1ccccc1 (stereo not given) | 26.3% | 
12 | CC(=O)c1ccc(NC(=O)c2sc3nc4n(c(=O)c3c2C)CCCCC4)cc1 | 34.7% | 
13 | COc1ccc(N2C(=O)CN=C2Nc2cccc(C)c2C)cc1OC | 5.1% | 
14 | COc1ccc(-c2cc(C(=O)N3CCN(c4ccc(F)cc4)CC3)no2)cc1 | 4.47% | 
15 | COc1ccccc1N1CCN(/N=C/c2ccc(O)cc2O)CC1 | -15.8% [at 1.91 µM] | 
16 | CCOc1ccc(-n2c(O)c(/C=N/Nc3nnc(C)c(=O)[nH]3)c3ccccc3c2=O)cc1 | -23.3% | 
17 | COc1cccc2c(C)c(C(=O)O)[nH]c12 |  | 2 µM (active)
18 | O=C(CCCN1C(=O)/C(=C\c2ccccc2)SC1=S)Nc1ccccc1O | -38.6% | 
19 | COc1ccc(CSc2nnnn2-c2ccc(O)cc2)cc1F | 7.32% | 
20 | CN1CCN(c2ccccc2NC(=O)COc2ccc(C3CCCCC3)cc2)CC1 | -22.9% | 
21 | Cc1ccc(S(=O)Cc2ccc(C(=O)N3CCN(C4CCCCC4)CC3)o2)cc1 (stereo not given) | -17% | 
22 | COc1cccc(NC(=O)CC2C(=O)NCCN2C(=S)Nc2ccc(F)cc2)c1 (stereo not given) | 29.9% | 
23 | CCC(C)[C@H](NC(=O)N1c2ccccc2NC(=O)[C@@H]1C(C)C)C(=O)N[C@@H](Cc1ccccc1)C(=O)O (stereo not given in full) | -3.74% | 
24 | CCOc1ccc(N/C=C/C(=O)c2cc(OC)c(OC)c(OC)c2)cc1 | 26% | 

Row | SMILES | activity change, negative = inhibition | Potency
25 | CCC1OC(c2ccc([N+](=O)[O-])cc2)=Nc2ccccc21 (stereo not given) | 19.1% | 
26 | Cc1nn(C)cc1S(=O)(=O)N1CCN(c2ccc(F)cc2)CC1 | -15.6% | 
27 | COc1ccc(N2C(=O)CNC2=S)cc1 | -0.234% | 
28 | O=C(Nc1ccccc1)/C(=C/c1ccc([N+](=O)[O-])cc1)NC(=O)c1ccccc1 | -5.91% | 
29 | CC(C)(C)n1nnnc1C(c1ccc2ncccc2c1)N1CCSCC1 (stereo not given) |  | 10 µM (active)
30 | CCCCc1ccc(NC(=S)NCCCN2CCOCC2)cc1 |  | 10 µM (active)
31 | CC(C)CC(=O)c1c[nH]c(C(=O)NCc2ccccc2)c1 | 3.37% | 
32 | CCOc1cc(NC(=O)c2ccccn2)c(OCC)cc1NC(=O)c1ccc(OC)cc1 | -19.2% | 
33 | CCn1c(C(C)C)n[nH]c1=S | -33.5% | 
34 | O=C(NC(=S)Nc1ccccc1N1CCCCC1)c1ccc(F)cc1 |  | 3.98 µM (active)
35 | C=CCC1=C/C(=C\c2c(N)n3nc(CC(=O)N4CCOCC4)sc3nc2=O)C=C(OC)C1=O | 20.9% | 
36 | O=C(NCCCN1CCOCC1)c1cc(-c2ccccc2F)no1 | 16.6% | 
37 | CNC(=S)N1N=C(c2ccccc2)CC1c1ccc(Br)cc1 (stereo not given) |  | 11.2 µM (active)
38 | CC(=O)Nc1ccc(S(=O)(=O)N2CCC(C(=O)NC3CC3)CC2)cc1 | -24.5% | 
39 | Cc1cc(C(F)F)nn1CC(=O)NC1CCCCCC1 | 0.595% | 
40 | COc1ccccc1C(=O)NC(=S)Nc1ccccc1N1CCCCC1 |  | 3.98 µM (active)
41 | CSc1ccccc1NC(=O)c1ccc2c(c1)CCN2S(C)(=O)=O | 16.2% | 
42 | Cc1ccc(-c2cc(C(=O)NN)n[nH]2)o1 | -32.5% | 
43 | CN(Cc1ccc(F)cc1Cl)S(=O)(=O)c1cccs1 | 13.6% | 
44 | Cc1ccc2nc(-c3ccncc3)cc(C(=O)Nc3ccncc3)c2c1 | -21.9% | 
45 | Cc1cc(=O)oc2c3c(cc(OCC(=O)N[C@H](C(=O)O)c4ccccc4)c12)OC(C)(C)CC3 | 25.6% | 
46 | CC(=O)Nc1ccc(S(=O)(=O)N(C)c2nc3ccccc3nc2Cl)cc1 | 44% | 
47 | Cc1ccc(OCCCC(=O)Nc2ccc(N3CCOCC3)cc2)cc1 | -7.03% | 
48 | Cn1c(COc2ccc(Cl)cc2)nc2ccccc2c1=O | 27% | 

Row | SMILES | activity change, negative = inhibition | Potency
49 | Cc1ccc2cc3cc(C(=O)N4CCCCCC4)oc3nc2c1 |  | 10 µM (active)
50 | CCOC(=O)c1c(NC(=O)CCC(=O)NCc2ccco2)sc2c1CCCC2 | -15.2% | 
51 | CCN(CC)S(=O)(=O)c1ccc(N2CCN(C)CC2)c(NC(=O)Nc2ccccc2F)c1 | -26.7% | 
52 | O=C(Cc1ccccc1)N1N=C(c2ccncc2)CC1(O)C(F)(F)F (stereo not given) |  | 7.08 µM (active)
53 | CN1CCC(OC(=O)COc2ccc(Cl)cc2Cl)CC1 | -3.03% | 
54 | CCCN(CC1COc2ccccc2O1)C(=S)Nc1ccc(C)cc1 (stereo not given) |  | 15.8 µM (active)
55 | CC(=O)Oc1ccc(-c2cccc(C(=O)N3CCCCC3)c2)cc1 | 25.1% | 
56 | Cn1c(C(=O)NCCc2ccsc2)cc2c(=O)n(C)c3ccccc3c21 | 27% | 
57 | CC(=O)Cc1nsc(NC(=O)c2csc3c2CCCC3)n1 | 25% | 
58 | Cc1ccc(NC2CCCN(C(=O)CCc3cn[nH]c3)C2)cc1C (stereo not given) | 14.3% | 
59 | COc1ccc(NC(=O)CSc2nncc(=O)n2N)cc1OC | -13.1% | 
60 | CC(C)CC(=O)NC(=S)NNC(=O)c1cccc([N+](=O)[O-])c1 |  | 12.6 µM (active)
61 | COc1ccc(OC)c(C2C3=C(N=c4s/c(=C\c5cccc(O)c5)c(=O)n42)c2ccccc2CC3)c1 (stereo not given) |  | 12.6 µM (active)
62 | O=c1oc2ccccc2cc1-c1cn(-c2ccccc2)c(=S)[nH]1 |  | 1.26 µM (active)
63 | Cn1c(CSCC(=O)Nc2ccccc2)nnc1SCc1ccccc1 | 5.44% | 
64 | O=C(/C=C/c1ccc(Cl)c([N+](=O)[O-])c1)c1cccnc1 | -10.5% | 
65 | O=C(c1cc(COc2ccc(F)c(F)c2)on1)N1CCOCC1 | 37% | 
66 | COCCn1c(=S)[nH]c2cc(C(=O)NCCc3ccc(OC)c(OC)c3)ccc2c1=O | -10.7% | 
67 | Cc1cc(-c2nnc(SCC(=O)Nc3ccc(S(N)(=O)=O)cc3)n2N)n[nH]1 | -28.9% | 
68 | COc1cc(Cl)ccc1OCc1cc(C(=O)N2CC[C@@H]3CCCC[C@H]3C2)no1 | 11.1% | 
69 | CCn1c(SCC(=O)Nc2nc3ccc(OC)cc3s2)nnc1-c1ccoc1C | 22.8% | 
70 | Cc1ccc(SC(C)C(=O)NCc2ccc(F)cc2)cc1 (stereo not given) | -34% | 
